# Compounds with a hit are over-represented: about 11% of the library has one in this group of screens.
# USP30 block: inhibitors of human USP30 deubiquitinase; Ubiquitin carboxyl-terminal hydrolase 30 (Homo sapiens), Q70CQ3; inhibition, % at 25 µM; actives 5.3% (n = 47,000); AID 1645860, 2021; purified USP30, Ub-rhodamine cleavage fluorescence
# USP17 inh: inhibitors of human USP17 deubiquitinase; Ubiquitin carboxyl-terminal hydrolase 17-like protein 5 (Homo sapiens), A8MUK1; purified USP17, Ub-rhodamine cleavage fluorescence, 3 h; inhibition, % at 50 µM; actives 6.5% (n = 47,000)
# USP28 block: inhibitors of human USP28 deubiquitinase; actives 3% (n = 47,000); Ubiquitin carboxyl-terminal hydrolase 28 (Homo sapiens), Q96RU2; purified USP28, Ub-rhodamine cleavage fluorescence, 30 min; inhibition, % at 25 µM
# Target sequence (Q96RU2 whole entry, looked up): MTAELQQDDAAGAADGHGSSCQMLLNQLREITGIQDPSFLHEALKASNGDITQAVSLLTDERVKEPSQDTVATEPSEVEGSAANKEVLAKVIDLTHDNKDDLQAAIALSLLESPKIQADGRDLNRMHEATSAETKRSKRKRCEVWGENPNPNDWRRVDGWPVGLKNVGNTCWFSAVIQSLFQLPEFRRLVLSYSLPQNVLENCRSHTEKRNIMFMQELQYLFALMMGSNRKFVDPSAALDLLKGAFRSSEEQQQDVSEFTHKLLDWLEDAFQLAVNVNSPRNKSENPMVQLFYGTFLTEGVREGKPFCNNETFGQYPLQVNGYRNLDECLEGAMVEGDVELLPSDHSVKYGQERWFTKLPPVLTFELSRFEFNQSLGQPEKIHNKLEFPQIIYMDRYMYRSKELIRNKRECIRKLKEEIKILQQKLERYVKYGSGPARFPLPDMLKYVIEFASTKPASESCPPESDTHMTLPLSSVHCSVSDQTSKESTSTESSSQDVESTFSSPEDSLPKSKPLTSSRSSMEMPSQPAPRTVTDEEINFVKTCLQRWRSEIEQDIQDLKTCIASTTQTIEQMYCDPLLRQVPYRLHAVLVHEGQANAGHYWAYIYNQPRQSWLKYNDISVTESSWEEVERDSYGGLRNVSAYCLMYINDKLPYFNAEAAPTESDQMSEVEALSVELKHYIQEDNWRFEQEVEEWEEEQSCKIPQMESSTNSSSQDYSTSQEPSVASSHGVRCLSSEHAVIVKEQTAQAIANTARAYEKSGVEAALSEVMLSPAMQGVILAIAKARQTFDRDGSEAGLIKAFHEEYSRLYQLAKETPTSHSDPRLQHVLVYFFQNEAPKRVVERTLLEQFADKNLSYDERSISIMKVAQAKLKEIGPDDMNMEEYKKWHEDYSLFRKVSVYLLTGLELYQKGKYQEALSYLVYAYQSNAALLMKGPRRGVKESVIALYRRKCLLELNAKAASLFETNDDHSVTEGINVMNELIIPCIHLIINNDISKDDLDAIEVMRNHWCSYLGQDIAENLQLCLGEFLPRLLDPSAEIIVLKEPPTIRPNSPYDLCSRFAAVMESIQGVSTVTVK
# Numbers without * were called inactive; x = no result given. Cut-off read from the data, not from the text of the source: active = inhibition above about 30%; inactive = the rest.
SMILES,USP30 block,USP17 inh,USP28 block
CCOc1ccc(-n2c(=O)c3sccc3n(CC(=O)Nc3cccc(C)c3)c2=O)cc1,0,1,-3
N#Cc1ccc(OCC(=O)Nc2ccc(-c3cn4ccsc4n3)cc2)cc1,-6,18,-25
c1ccc(C2(c3nc(-c4ccc(-n5cccn5)nc4)no3)CC2)cc1,17,7,11
Cn1c(=O)c(N2CCCC(C(=O)NCCCc3ccccc3)C2)nc2cccnc21 (configuration not stated),2,-9,1
Cc1ccccc1C(=O)Nc1ccc(Oc2ccc(C(C)(C)C)cc2)nc1,1,6,12
O=C(Nc1ccccc1)c1c(O)c2cnn(Cc3ccccc3)c2[nH]c1=O,-4,2,-4
COc1cccc2cc(C(=O)NCc3cnn4ccccc34)oc12,-32,-3,-19
O=c1c(S(=O)(=O)N2CCCCCC2)cccn1Cc1ccccc1,-75,-4,-11
CC(=O)N1CC[C@@]2(C(=O)N3CCCC3)CCN(C(=O)Nc3ccccc3)CC[C@@H]12,8,0,-10
Cc1nc(-c2cccc(NC(=O)c3ccccc3F)c2)no1,0,2,21
COc1ccc(/C=C/C(=O)Nc2ccc(C)cn2)cc1,x,70*,x
CC1CCN(C(=O)c2cnn(-c3ccc(Cl)cc3)c2C2CCNCC2)CC1,1,-8,-1
CC(C)C[C@H](NC(=O)[C@@H](Cc1ccccc1)n1c(=O)[nH]c2ccccc2c1=O)C(=O)N[C@H](Cc1ccccc1)C(=O)O,10,8,7
CCCCN1CCN(c2ccc3c(c2)OCO3)C1=O,12,10,37*
Cc1ccc(-c2nnc(NC(=O)C3CCCCC3)o2)c(C)c1,6,38*,4
COc1cc(NC(=O)c2cc(CN3CCOCC3)on2)cc(OC)c1,3,0,54*
O=C(Nc1ccccc1)c1nc(-c2cn(Cc3ccc(F)cc3)nn2)no1,55*,23,37*
COc1ccc(CNC(=O)c2ccc(-c3nc4cccnc4n(C)c3=O)cc2)cc1OC,-22,-9,-6
O=C(C1CCCC1)N1CCCC2(COCCN(CC3CC3)C2)C1 (configuration not stated),-4,-1,4
Cc1ccc(C)c(Nc2nc(NCc3ccccc3)c3ccccc3n2)c1,82*,51*,61*
COc1ccccc1-c1c(Nc2ccccc2)oc2c1c(=O)n(C)c(=O)n2C,x,0,x
Nc1ccc(NS(=O)(=O)c2ccc3c(c2)OCCCO3)cc1,-8,16,-2
COc1ccc(-n2cc(-c3ccccc3)c3c(NC4CC4)ncnc32)cc1,4,5,7
CCn1nnc2cc(C(=O)NCc3ccc4c(c3)OCO4)ccc21,-19,-6,5
C[C@]12C(=O)N(c3ccccc3C(=O)NCc3ccc4c(c3)OCO4)C(=O)N1CCc1c2[nH]c2ccccc12,-7,10,-6
SMILES,USP30 block,USP17 inh,USP28 block
CC(C)(C)C(=O)[C@@H]1[C@@H](C(=O)c2ccc3c(c2)OCO3)[C@@]2(C(=O)Nc3ccccc32)[C@H]2c3ccccc3C=CN12,-67,82*,31*
CCc1ccccc1N(CC)C(=O)c1cccc2c1SCCC2=O,33*,18,20
CCC(C)[C@H](NC(=O)[C@H](C(C)C)N1C(=O)N2CCc3c([nH]c4ccccc34)[C@@]2(C)C1=O)C(=O)NC1CCCC1 (some centres not stated),32*,4,12
COc1ccc(OC)c(C2CC(=O)Nc3n[nH]c(-c4ccccc4)c32)c1 (configuration not stated),36*,72*,10
O=C(NC(Cc1c[nH]c2ccccc12)C(=O)N1CCOCC1)OCc1ccccc1 (configuration not stated),-18,-16,-11
COCC(=O)N1Cc2ccccc2N(C)C(Cc2ccccc2)C1 (configuration not stated),-78,-12,-24
CCSc1ncc2c(=O)n(CC(=O)Nc3cccc(F)c3)cnc2n1,-29,-1,-11
Cc1cc2cc(CNC(=O)Cc3ccc([N+](=O)[O-])cc3)ccc2[nH]1,21,37*,16
O=C(CSc1nc2ccccc2[nH]1)c1c[nH]c2ccccc12,33*,20,-2
CC(NC(=O)c1ccccc1)c1nc2ccccc2n1CC(=O)Nc1ccc(OC(F)(F)F)cc1 (configuration not stated),19,12,7
CNC(=O)Cn1cnc2c(c(C)c(C)n2-c2ccc(Cl)cc2)c1=O,-38,50*,0
COc1ccccc1-n1c(-c2cccs2)cn2c3c(=O)n(C)c(=O)n(C)c3nc12,4,-13,-9
Cc1nccn1Cc1nc(-c2ccccc2)no1,1,2,18
O=C(CSc1nc2ccccc2[nH]1)c1ccccc1F,3,-37,3
